Experimental findings from PubChem BioAssay (NCATS) are described below.

Inconclusive results are not listed. Active and inactive are the calls of the source. Calls come from the whole dose curve; as a rule, active = well fitted curve in the direction sought with a large enough effect; inconclusive = small, poorly fitted or top-dose-only effect, or another doubt; inactive = no such curve, though single readings can be large; an effect the other way counts as inactive or inconclusive.

Assay [1] addresses Metallo-beta-lactamase type 2 (Klebsiella pneumoniae) (UniProt C7C422). Description: qHTS to identify inhibitors of the New Delhi Metallo-beta-lactamase (NDM): assay validation screen against the NCATS LOPAC Collection (AID 1794843).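 Note: nitrocefin turnover by NDM-1 measured as 485 nm absorbance at plateau; series mostly up to about 38 µM.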 In a few lines: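 NDM-1 at 2 nM final in 50 mM HEPES pH 7.0, 1 uM ZnSO4, 0.01% Tween20, preincubated with LOPAC compounds pinned in DMSO; 50 uM nitrocefin (stock) added. Hydrolysis read as absorbance at 485 nm in the plateau phase.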
A general note: qHTS replaces the single test concentration by a dilution series.

Assay [2] concerns the target Glutathione peroxidase 1 (Homo sapiens) (UniProt P07203). Description: Primary qHTS Assay for Inhibitors of Recombinant Selenoprotein Glutathione Peroxidase 1 (GPX1) (AID 1845191). Note: nearly all actives have a fitted effect of over 65% in size. Note: potency is the fitted concentration of half-maximal effect. The gist of the method:
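GR-coupled readout: NADPH consumption tracked by fluorescence, ex 340/em 450 nm, at t=0 and after 15 min at RT. Final mix 10 nM GPX1, 1 mM GSH, 0.5 mM CHP, 0.5 mM NADPH, 100 nM GR, 0.01% BSA, following 30 min enzyme–compound preincubation.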

The target of assay [3] is Phospholipid hydroperoxide glutathione peroxidase GPX4 (Homo sapiens) (UniProt P36969). Put plainly: Primary qHTS Assay for Inhibitors of Recombinant Selenoprotein Glutathione Peroxidase 4 (GPX4) (AID 1845192). Note: nearly all actives have a fitted effect of over 65% in size. The gist of the method: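 Steps: GPX4 plus compound, 30 min RT; add GR/GSH/NADPH master mix; start with cumene hydroperoxide; read 340/450 nm fluorescence at 0 and 15 min. Finals were 200 nM GPX4, 1 mM GSH, 0.5 mM CHP, 0.5 mM NADPH, 100 nM GR.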

Assay [4] is described as follows: Quantitative High-Throughput drug screen in 47 multiple myeloma cell lines against the NCATS MIPE library collection: FR4_PLB cell viability assay (AID 1918924; note: nearly all actives have a fitted effect of over 35% in size; note: potency is the fitted concentration of half-maximal effect). The gist of the method:
(§1)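 We plated 500 myeloma cells per well, pinned in MIPE 4.0 compounds, and incubated for 48 hours at 37C. ATP was then quantified with CellTiter-Glo, with DMSO and media-only wells defining 100% and 0%.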

Assay [5] is described as follows: Quantitative High-Throughput drug screen in 47 multiple myeloma cell lines against the NCATS MIPE library collection: Delta47_JCRB cell viability assay (AID 1918925; note: nearly all actives have a fitted effect of over 45% in size; note: potency is the fitted concentration of half-maximal effect). The gist of the method: (§2)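 Inhibition of cell viability is measured here. Each line was plated at 500 cells per well, treated with MIPE 4.0 drugs, kept 48 hours at 37C, then assayed for ATP content by CellTiter-Glo luminescence.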

Assay [6] can be described thus: Quantitative High-Throughput drug screen in 47 multiple myeloma cell lines against the NCATS MIPE library collection: EJM_DSMZ cell viability assay (AID 1918926; note: nearly all actives have a fitted effect of over 30% in size; note: potency is the fitted concentration of half-maximal effect). In a few lines: as §2
Assay [7] can be described thus: Quantitative High-Throughput drug screen in 47 multiple myeloma cell lines against the NCATS MIPE library collection: AMO1_DSMZ cell viability assay (AID 1918927; note: nearly all actives have a fitted effect of over 30% in size; note: potency is the fitted concentration of half-maximal effect). The gist of the method:
as §2

Assay [8] in a line: Quantitative High-Throughput drug screen in 47 multiple myeloma cell lines against the NCATS MIPE library collection: ARP1_JJKsccF8 cell viability assay (AID 1918928; note: nearly all actives have a fitted effect of over 40% in size; note: potency is the fitted concentration of half-maximal effect). The gist of the method: (§3)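 Cell viability inhibition in this qHTS is measured via ATP content (CellTiter-Glo) after 48 h drug exposure at 37 °C. Wells hold 500 cells; DMSO-treated wells define 100% and medium-only wells 0%.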

Assay [9] is described as follows: Quantitative High-Throughput drug screen in 47 multiple myeloma cell lines against the NCATS MIPE library collection: Karpas620_DSMZ cell viability assay (AID 1918959). Note: nearly all actives have a fitted effect of over 30% in size. Note: potency is the fitted concentration of half-maximal effect. In a few lines: as §1
The nature of assay [10]: Quantitative High-Throughput drug screen in 47 multiple myeloma cell lines against the NCATS MIPE library collection: KMM1_JCRB cell viability assay (AID 1918960). Note: nearly all actives have a fitted effect of over 30% in size. Note: potency is the fitted concentration of half-maximal effect. The gist of the method: as §3
Assay [11] in a line: Quantitative High-Throughput drug screen in 47 multiple myeloma cell lines against the NCATS MIPE library collection: KHM11_PLB cell viability assay (AID 1918962). Note: nearly all actives have a fitted effect of over 35% in size. Note: potency is the fitted concentration of half-maximal effect. The gist of the method: as §1
A short description of assay [12]: Quantitative High-Throughput drug screen in 47 multiple myeloma cell lines against the NCATS MIPE library collection: JIM3_ECACC cell viability assay (AID 1918963; note: nearly all actives have a fitted effect of over 35% in size; note: potency is the fitted concentration of half-maximal effect). The gist of the method: as §1
A short description of assay [13]: Quantitative High-Throughput drug screen in 47 multiple myeloma cell lines against the NCATS MIPE library collection: INA6_PLB cell viability assay (AID 1918965; note: nearly all actives have a fitted effect of over 55% in size; note: potency is the fitted concentration of half-maximal effect). In a few lines: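 Viability readout: CellTiter-Glo luminescence following 5 min room-temperature incubation with reagent. Prior exposure: 48 h, 37C, humidified 5% CO2, 500 cells per well.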
Assay [14] deals with Luciferin 4-monooxygenase (Photinus pyralis) (UniProt P08659). Put plainly: Primary firefly luciferase (FLuc) qHTS assay for identification of artifact compounds. (AID 1845220). Note: series mostly up to about 54 µM; nearly all actives have a fitted effect of over 60% in size. The note with it: outcome: dose series up to 54.1 µM unless noted. In a few lines: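 D-luciferin and ATP (10 uM each, final) in Tris acetate buffer pH 7.6 were incubated with compounds for 15 min at room temperature. The reaction was started with 10 nM Photinus pyralis luciferase and luminescence read after 5 min. Percent inhibition was fitted to a 4-parameter Hill equation.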

A short description of assay [15]: Primary fluorescence-based thiol-reactive (MSTI) qHTS assay for identification of artifact compounds. (AID 1845221).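 Note: series mostly up to about 54 µM; thiol-reactive compounds lower the probe fluorescence signal; nearly all actives have a fitted effect of over 65% in size.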 The gist of the method: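 qHTS titration of compound; 4 uM MSTI, PBS pH 7.4, 2% DMSO; 1 h RT, dark; fluorescence 525/598 nm; normalized to Acetyl-MSTI and MSTI; 4-parameter Hill fit.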
For assay [16], the system named is Nanoluciferase (engineered Oplophorus gracilirostris luciferase). Description: Primary Nanoluciferase (NLuc) qHTS assay for identification of artifact compounds. (AID 1845222). Note: series mostly up to about 54 µM. In a few lines:
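Diluted conditioned medium from NLuc-expressing S16 cells treated with compounds for 15 min at room temperature, then Nano-Glo substrate added; luminescence read after 5 min. Percent inhibition versus no-enzyme and DMSO controls fitted to 4-parameter Hill equation.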

The nature of assay [17]: Primary redox qHTS assay for identification of artifact compounds. (AID 1845223). The gist of the method:
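Redox-cycling detection via DTT (250 uM final) oxidation coupled to Amplex Red (25 uM)/HRP (250 mU/mL) in HBSS. 15 min preincubation plus 30 min after DTT, room temperature. Ex/Em 525/598 nm; 4-parameter Hill fit against DMSO and 10 uM DA3003.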

Assay [18] can be described thus: Quantitative High-Throughput drug screen in 47 multiple myeloma cell lines against the NCATS MIPE library collection: JIM1_ECACC cell viability assay (AID 1918964; note: potency is the fitted concentration of half-maximal effect). The gist of the method: as §2
Assay [19] is described as follows: Quantitative High-Throughput drug screen in 47 multiple myeloma cell lines against the NCATS MIPE library collection: ARD_JJKsccE7 cell viability assay (AID 1918929). The gist of the method: as §2

Chain of Metallo-beta-lactamase type 2 (Klebsiella pneumoniae) (C7C422 whole entry, looked up): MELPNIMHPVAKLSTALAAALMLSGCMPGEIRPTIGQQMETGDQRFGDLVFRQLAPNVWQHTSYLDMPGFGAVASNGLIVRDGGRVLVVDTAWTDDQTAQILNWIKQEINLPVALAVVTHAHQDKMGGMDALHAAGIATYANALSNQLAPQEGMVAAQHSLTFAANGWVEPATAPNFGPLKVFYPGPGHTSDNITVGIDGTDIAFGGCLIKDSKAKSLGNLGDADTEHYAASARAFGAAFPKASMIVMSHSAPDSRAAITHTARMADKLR
Chain of Phospholipid hydroperoxide glutathione peroxidase GPX4 (Homo sapiens) (P36969 whole entry, looked up): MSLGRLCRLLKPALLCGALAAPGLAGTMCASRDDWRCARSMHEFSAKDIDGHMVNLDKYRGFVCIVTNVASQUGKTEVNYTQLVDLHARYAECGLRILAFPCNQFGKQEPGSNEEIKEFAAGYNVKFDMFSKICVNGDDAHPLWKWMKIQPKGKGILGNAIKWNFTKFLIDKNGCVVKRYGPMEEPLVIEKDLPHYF
Chain of Glutathione peroxidase 1 (Homo sapiens) (P07203 whole entry, looked up): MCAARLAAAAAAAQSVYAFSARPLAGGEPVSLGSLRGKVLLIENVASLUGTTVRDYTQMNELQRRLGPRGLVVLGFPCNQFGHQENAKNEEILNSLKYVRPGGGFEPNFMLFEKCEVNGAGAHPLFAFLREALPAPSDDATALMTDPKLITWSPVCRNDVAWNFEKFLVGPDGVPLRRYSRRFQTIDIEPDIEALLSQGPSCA

With `COc1cc(C(O)CN)ccc1O` (configuration not stated), the call in [1] was inactive. Further, the Potency result in assay [2] and in assay [3] was “inactive” throughout.
In the case of `NC(CP(=O)(O)O)C(=O)O` (configuration not stated), the Potency result in assay [2] and in assay [3] was “inactive” throughout.
As to `NC1CC1c1ccccc1` (configuration not stated), in [1], the compound was called inactive. For the same compound, the Potency result in assay [2], in assay [4], in [5], in assay [6], in assay [7] and in assay [8] was “inactive” in each case. Besides, the Potency result in assay [9], in [10], in assay [11], in [12] and in assay [13] was “inactive” throughout.
Turning to `CC(C)[C@]12O[C@H]1[C@@H]1O[C@]13[C@]1(O[C@H]1C[C@H]1C4=C(CC[C@@]13C)C(=O)OC4)[C@@H]2O`, the Potency entry in assay [2], in assay [3] and in assay [15] was “inactive” throughout. In addition, the compound was classed as inactive in [14], in assay [16] and in assay [17].
For the compound `O=C(O)[C@@H]1CCN1`, the Potency entry in assay [2] was “inactive”.
Regarding `O=[N+]([O-])c1ccc([As](=O)(O)O)cc1`, the Potency entry in assay [2] and in assay [3] was “inactive” throughout.
Consider `S=C(NC1CCCCC1)N1CCC(c2cnc[nH]2)CC1`, for which the outcome in assay [1], in assay [14], in assay [16] and in [17] was inactive. In addition, the Potency result in [2], in [3] and in assay [15] was “inactive” in each case.
Take `O=[N+]([O-])/N=C1\NCCN1Cc1ccc(Cl)nc1`: in [2], the Potency result is “inactive”.
As for `Cc1cc(O)ccc1Cl`, the Potency result in assay [2] and in assay [3] was “inactive” in each case.
Turning to `CC(C)(C)NC[C@H](O)c1ccc(O)cc1Cl`, the Potency entry in [2], in assay [3] and in [15] was “inactive” each time. For the same compound, the call in assay [14], in assay [16] and in assay [17] was inactive.
Consider `COc1ccc2c(c[n+](C)c3c4cc5c(cc4ccc23)OCO5)c1OC`, for which the compound was called inactive in assay [1]. Further, the Potency entry in [2] and in assay [3] was “inactive” each time. In addition, the Potency is 4.18 µM (active) in assay [4]; 9.35 µM (active) in assay [5]; 2.96 µM (active) in assay [6]; 6.62 µM (active) in assay [7]; 2.96 µM (active) in assay [8]; 5.9 µM (active) in assay [9]. Also, the Potency in [10] is 5.9 µM (active); in assay [11], 6.62 µM (active); in [12] it was 7.43 µM (active); in assay [18] it was 4.18 µM (active); in assay [13] it was 8.33 µM (active).
Take `c1ccc(CCCN2CCN(CCOC(c3ccccc3)c3ccccc3)CC2)cc1`: the outcome in [1] was inactive. Also, the Potency entry in assay [2], in [3], in assay [9] and in [10] was “inactive” each time. The Potency was 23.5 µM (active) in [4]; 16.6 µM (active) in [5]; 16.6 µM (active) in assay [11]; 20.9 µM (active) in assay [12]; 20.9 µM (active) in assay [13].
In the case of `C/C=C(/C)C(=O)O[C@H]1C(C)=C2[C@H]([C@@H]1OC(=O)CCCCCCC)[C@@](C)(OC(C)=O)C[C@H](OC(=O)CCC)[C@@]1(O)[C@H]2OC(=O)[C@@]1(C)O`, the Potency entry in assay [2], in assay [3] and in [15] was “inactive” throughout. Besides, the compound was called inactive in [14], in [16] and in assay [17].
As to `C=CCC1=C(C)C(OC(=O)C2C(C=C(C)C)C2(C)C)CC1=O` (configuration not stated), the Potency entry in assay [2] and in assay [3] was “inactive” in each case.
Regarding `COC(=O)[C@@H](N)CCCN=C(N)N[N+](=O)[O-]`, the outcome in assay [1] was inactive. Further, the Potency result in assay [2], in assay [4], in assay [5], in [6], in assay [7] and in assay [8] was “inactive” in each case. Further, the Potency entry in assay [19], in assay [9], in [10], in assay [12] and in [18] was “inactive” each time.
`S=C(SSC(=S)N1CCCCC1)N1CCCCC1`: in assay [2], the Potency was 12.8 µM (active).
